Experimental data reported in the supplement of paper PMC7380943.

Key:
[1] = system: CLZ3 (HCA2 human fibroblast dual HR-NHEJ reporter); experiment: NHEJ repair efficiency (GFP+ cells) relative to control (log10 fold); higher = more non-homologous end joining; conditions: 5 µM; doxycycline 0.5 ug/mL
[2] = system: CLZ3 (HCA2 human fibroblast dual HR-NHEJ reporter); experiment: HR repair efficiency (tdTomato+ cells) relative to control (log10 fold); higher = more homologous recombination; conditions: 5 µM; doxycycline 0.5 ug/mL
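Throughout, for HR repair efficiency (tdTomato+ cells) relative to control: compound given one day before doxycycline, which switches on I-SceI endonuclease expression to create double-strand breaks within the integrated reporter.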
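Throughout, for NHEJ repair efficiency (GFP+ cells) relative to control: compound given one day ahead of doxycycline, which switches on I-SceI endonuclease to cut the chromosomally integrated reporter and create DSBs.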

Row | Compound | NHEJ repair efficiency (log10) [1] | HR repair efficiency (log10) [2]
1 | O=C1C[C@@H](c2ccc(O)c(O)c2)Oc2cc(O)cc(O)c21 [Eriodictyol] | -0.0055 | 0.0227
2 | CC12CCC(CC1=O)C2(C)C (stereo unspecified) [Camphor] | -0.0599 | -0.0168
3 | O=C(/C=C/c1ccc(O)c(O)c1)O[C@@H]1CC(O)(C(=O)O)C[C@@H](OC(=O)/C=C/c2ccc(O)c(O)c2)C1O (stereo partly specified) [Isochlorogenic acid A] | 0.0485 | 0.0109
4 | C[C@H]1[C@H](C)CC[C@]2(C(=O)O[C@@H]3O[C@H](CO[C@@H]4O[C@H](CO)[C@@H](O[C@@H]5O[C@H](C)[C@H](O)[C@@H](O)[C@H]5O)[C@H](O)[C@H]4O)[C@@H](O)[C@H](O)[C@H]3O)CC[C@]3(C)C(=CC[C@@H]4[C@@]5(C)C[C@@H](O)[C@H](O)[C@@](C)(CO)[C@@H]5CC[C@]43C)[C@H]12 [Asiaticoside] | -0.0035 | -0.0111
5 | COc1cc2ccc(=O)oc2cc1OC [Scoparone] | 0.0322 | 0.0853
6 | C/C=C(/C)C(=O)O[C@H]1[C@@H](OC(=O)CC(C)C)c2c(ccc3ccc(=O)oc23)OC1(C)C [Praeruptorin E] | -0.0864 | -0.0529
7 | O=c1c(O)cc([C@H]2Oc3cc(O)cc(O)c3C[C@H]2O)cc2c([C@H]3Oc4cc(O)cc(O)c4C[C@H]3O)cc(O)c(O)c12 [Theaflavin] | 0.0294 | 0.0415
8 | COc1cc2c(cc1O)C[C@H]1c3cc(O)c(OC)cc3CC[N@@+]1(C)C2 [Phellodendrine] | 0.199 | -0.099
9 | CC(=O)[C@H]1CC[C@H]2[C@@H]3CCC4=CC(=O)CC[C@]4(C)[C@H]3CC[C@]12C [Lutin] | 0.0637 | 0.268
10 | C/C=C(/C)C(=O)O[C@H]1c2cc(OC)c(OC)c(OC)c2-c2c(cc3c(c2OC)OCO3)C[C@H](C)[C@]1(C)O [Wuweizi Ester B] | -0.108 | 0.0267
11 | COc1cc2c(cc1OC)[C@@H](Cc1ccc(Oc3cc(C[C@@H]4c5cc(OC)c(OC)cc5CCN4C)ccc3O)cc1)N(C)CC2 [Dauricine] | -0.0332 | -0.294
12 | CC(C)=CC/C=C(\C)[C@H]1CC[C@]2(C)[C@@H]1[C@H](O)C[C@@H]1[C@@]3(C)CC[C@H](O[C@@H]4O[C@H](CO)[C@@H](O)[C@H](O)[C@H]4O[C@@H]4O[C@H](CO)[C@@H](O)[C@H](O)[C@H]4O)C(C)(C)[C@@H]3CC[C@]12C [Ginsenoside Rg5] | 0.0582 | 0.0507
13 | C=CCc1ccc(O)c(-c2ccc(O)c(CC=C)c2)c1 [Honokiol] | 0.125 | 0.163
14 | CC1(C)CC[C@]2(C(=O)O)CC[C@]3(C)C(=CC[C@@H]4[C@@]5(C)C[C@@H](O)[C@H](O)C(C)(C)[C@@H]5CC[C@]43C)[C@@H]2C1 [Maslinic Acid] | -0.0568 | -0.0914
15 | O=C(/C=C/c1ccc(O)cc1)OC[C@H]1O[C@@H](Oc2c(-c3ccc(O)cc3)oc3cc(O)cc(O)c3c2=O)[C@H](O)[C@@H](O)[C@@H]1O [Tiliroside] | -0.00145 | -0.0226
16 | CC(C)=CCc1c(-c2ccc(O)cc2O)oc2c3c(cc(O)c2c1=O)OC(C)(C)C=C3 [Morusin] | 0.0648 | -0.298
17 | OC[C@H]1O[C@@H](O[C@@H]2OC=C[C@H]3[C@H](O)[C@@H]4O[C@]4(CO)[C@@H]23)[C@H](O)[C@@H](O)[C@@H]1O [Catalpol] | 0.0212 | 0.00259
18 | COc1ccc(-c2cc(=O)c3c(O)cc(O)c(-c4cc(-c5cc(=O)c6c(O)cc(OC)cc6o5)ccc4OC)c3o2)cc1 [Sciadopitysin] | 0.0652 | 0.234
